This is a sample that favours compounds with a hit; in the whole collection about 1.8% have one here.
PTK2B oligo ant: Pyk2 (human) oligomerization antagonism. Q14289. Q293 cells, Pyk2 FERM NanoBiT luminescence; stronger effect = lower value. z-score (the deposit names both 25 µM and 10 µM). 0.83% of 99,000 active. AID 1347419;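 active = Z-score of -3 or lower, scaled per plate to the spread of control and sample wells; inactive = z-score above -3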;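 note: negative z-score means lost luminescence so less FERM oligomerization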
FAK blocker: FAK (human) kinase inhibition. inhibition, %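 (tested at 7 µM)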. biochemical FAK kinase activity assay. AID 727. Q05397. 0.84% of 97,000 active;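 note: 0% = DMSO and 100% = reference compound high control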
CD11b adhes enh: CD11b/CD18-fibrinogen binding enhancement; AID 1499; 0.07% of 93,000 active; P05107+P11215; activation, % at 10 µM; K562 CD11b/CD18 adhesion to fibrinogen, ATPlite luminescence;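 active = 10 µM primary screen giving 50% or more activity, confirmed by 40% or more on retest at that dose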
Target sequence (P05107 whole entry, looked up, other chains not shown): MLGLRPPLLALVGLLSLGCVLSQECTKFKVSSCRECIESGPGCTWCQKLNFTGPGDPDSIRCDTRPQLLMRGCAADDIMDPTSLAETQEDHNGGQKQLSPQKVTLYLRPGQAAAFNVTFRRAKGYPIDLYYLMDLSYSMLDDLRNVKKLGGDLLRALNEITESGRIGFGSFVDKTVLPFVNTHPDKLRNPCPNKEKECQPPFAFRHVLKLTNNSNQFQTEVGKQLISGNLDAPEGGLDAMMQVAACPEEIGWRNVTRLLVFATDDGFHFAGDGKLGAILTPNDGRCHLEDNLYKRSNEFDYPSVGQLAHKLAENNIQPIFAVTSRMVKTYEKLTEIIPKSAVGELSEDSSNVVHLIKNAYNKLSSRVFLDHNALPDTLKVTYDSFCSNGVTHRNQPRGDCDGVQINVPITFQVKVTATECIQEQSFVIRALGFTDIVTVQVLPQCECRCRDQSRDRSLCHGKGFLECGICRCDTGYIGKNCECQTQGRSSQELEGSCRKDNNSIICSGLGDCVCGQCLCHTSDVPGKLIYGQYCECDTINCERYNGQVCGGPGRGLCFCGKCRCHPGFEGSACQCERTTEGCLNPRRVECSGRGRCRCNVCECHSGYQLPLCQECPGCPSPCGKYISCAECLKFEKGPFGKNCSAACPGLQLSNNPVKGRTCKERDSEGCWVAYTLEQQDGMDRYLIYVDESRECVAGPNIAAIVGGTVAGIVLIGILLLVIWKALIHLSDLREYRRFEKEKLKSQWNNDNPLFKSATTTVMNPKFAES
Mac1 fbg inh: CD11b/CD18-fibrinogen binding inhibition. K562 CD11b/CD18 adhesion to fibrinogen, ATPlite luminescence; Mn2+ added to activate the integrin. AID 1497. 0.54% of 93,000 active. inhibition, % at 10 µM;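 active = primary inhibition of 50% or more at 10 µM, then 40% or more on retest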
FAK inh conf: confirmation of human focal adhesion kinase (FAK) inhibitors | shares compounds with FAK blocker | FAK kinase biochemical inhibition assay | inhibition, % at 7 µM | 28% of 750 active | AID 794
* = called active by the depositor. Cut-off read from the data, not from the text of the source, unless noted: active = inhibition above about 19%; inactive = the rest.

For Cc1ccc2cc3cc(C(=O)NCc4ccco4)oc3nc2c1 the results were PTK2B oligo ant -0.1, FAK blocker 21.1* and FAK inh conf 5.4.
Screening COc1ccc(-n2c(NC(=O)c3ccco3)c(C#N)c3nc4ccccc4nc32)cc1 returned PTK2B oligo ant 0.12, FAK blocker 20.9*, CD11b adhes enh 12.0, Mac1 fbg inh 6.6 and FAK inh conf -3.8.
`COCc1cc(C)nc(N2CCN(c3ccccc3)CC2)c1C#N` gave PTK2B oligo ant 0.79, CD11b adhes enh -2.2 and Mac1 fbg inh -15.5.
For CN1C2CCC1/C(=C\c1ccccc1)C(=O)/C2=C\c1ccccc1 the results were PTK2B oligo ant -1.22 and FAK blocker -2.5.
Screening Cc1[nH]c2ccccc2c1SCC(=O)O returned PTK2B oligo ant 0.56 and FAK blocker -2.0.
Screening CC(C)Cn1[nH]c2c3c(ccc2c1=O)C(=O)c1ccccc1C3=O returned PTK2B oligo ant -0.85, FAK blocker 27.1* and FAK inh conf 6.0.
`CCOC(=O)c1ccc(NC(=O)c2cccc(S(=O)(=O)N3CCOCC3)c2)cc1` gave PTK2B oligo ant -0.02, FAK blocker -9.0, CD11b adhes enh -3.2 and Mac1 fbg inh 39.9.
Screening O=C(COC(=O)c1ccc(CNS(=O)(=O)c2ccc(F)c(Cl)c2)cc1)NCC1CCCCC1 returned CD11b adhes enh -2.1 and Mac1 fbg inh -8.4.
COc1ccc(S(=O)(=O)Nc2ccccc2)cc1OC was read as PTK2B oligo ant -0.08 and FAK blocker -13.8.
Screening CCOC(=O)c1c(C)c(C(=O)NCc2ccccc2OC)c(C)n1C returned PTK2B oligo ant -0.27, FAK blocker 45.9*, CD11b adhes enh 0.6, Mac1 fbg inh -5.9 and FAK inh conf -2.8.
COCCn1c(Cc2ccccc2)nnc1SCc1ccc([N+](=O)[O-])cc1 was read as CD11b adhes enh -0.3 and Mac1 fbg inh -6.9.
Cn1c(SCC(=O)Nc2ccc3nc(SCC(=O)N4CCCC4)sc3c2)nnc1-c1ccc(N)cc1 was read as PTK2B oligo ant -0.7, FAK blocker 30.7*, CD11b adhes enh 11.9, Mac1 fbg inh 6.5 and FAK inh conf 31.9*.
Screening CCCCn1c(NC(=O)c2ccccc2Cl)c(C#N)c2nc3ccccc3nc21 returned PTK2B oligo ant -1.24, FAK blocker 27.8*, CD11b adhes enh -9.0, Mac1 fbg inh 105.7* and FAK inh conf -1.3.
Screening Cn1c(SCC(=O)N2CCCCC2)nc2c([nH]c3ccccc32)c1=O returned FAK blocker 24.4*, CD11b adhes enh -5.6, Mac1 fbg inh 5.5 and FAK inh conf 2.3.
COc1ccc(C/C(=N\O)c2ccc(OC)cc2)cc1 was read as PTK2B oligo ant -1.59, FAK blocker -0.1, CD11b adhes enh -2.6 and Mac1 fbg inh 27.2.
Screening O=C(O)Cc1ccc(C(=O)c2ccccc2F)s1 returned PTK2B oligo ant -0.59, FAK blocker -2.2, CD11b adhes enh -0.1 and Mac1 fbg inh -9.1.
For c1ccc(-c2nc(NCc3cccnc3)c3oc4ccccc4c3n2)cc1 the results were PTK2B oligo ant -2.99, FAK blocker 3.8, CD11b adhes enh -2.6 and Mac1 fbg inh 4.6.
For CN=C1S/C(=C\c2cc(C)n(-c3ccccc3F)c2C)C(=O)N1C the results were PTK2B oligo ant -1.32, FAK blocker 20.9*, CD11b adhes enh -15.5, Mac1 fbg inh 97.3 and FAK inh conf 4.8.
Screening O=C(COc1ccc(/C=N/NC(=O)c2cc3ccccc3o2)cc1Br)Nc1ccccc1 returned PTK2B oligo ant 0.15, FAK blocker 26.1* and FAK inh conf 35.6*.
Screening CC(C)(C)C(=O)c1sc(Nc2ccccc2)nc1N returned PTK2B oligo ant -0.75, FAK blocker 32.4*, CD11b adhes enh 0.9, Mac1 fbg inh -40.4 and FAK inh conf 18.6.
`Cc1ccc2cc(/C=N/NC(=O)CN3CCOCC3)c(Cl)nc2c1` gave PTK2B oligo ant 1.11, FAK blocker -2.4, CD11b adhes enh 1.3 and Mac1 fbg inh 4.6.
`CN(C)CCN1CCc2ccccc21` gave PTK2B oligo ant -0.17, FAK blocker 32.2*, CD11b adhes enh 5.8, Mac1 fbg inh 13.8 and FAK inh conf 44.8*.
Cc1ccc(NC(=O)CN2C(=O)S/C(=C/c3ccc(-c4cc(C(=O)O)ccc4C)o3)C2=O)cc1C was read as PTK2B oligo ant 0.6, FAK blocker 75.1*, CD11b adhes enh 61.2*, Mac1 fbg inh 39.2 and FAK inh conf 18.6.
`O=C(Nc1ccccc1N1CCOCC1)c1ccccc1NS(=O)(=O)c1ccc(F)cc1` gave PTK2B oligo ant 0.13, FAK blocker -3.2, CD11b adhes enh -1.1 and Mac1 fbg inh 2.8.
For Cc1c(Br)c([N+](=O)[O-])nn1C(C)C(=O)Nc1ccc2c(c1)OCO2 (stereo not drawn) the results were PTK2B oligo ant -0.24, FAK blocker -0.8, CD11b adhes enh 6.4 and Mac1 fbg inh -5.8.
O=C(NC1CCCC1)c1ccc2nc(-c3ccco3)c(-c3ccco3)nc2c1 was read as PTK2B oligo ant -0.15, FAK blocker 19.2*, CD11b adhes enh -3.2, Mac1 fbg inh 6.2 and FAK inh conf 2.6.
CCN(CC)C(=O)CSc1nc2ccc(NC(=O)CSc3nnc(N)s3)cc2s1 was read as PTK2B oligo ant 1.58, FAK blocker 20.9* and FAK inh conf 3.4.
For N#Cc1c(NC(=O)CSc2ncnc3sccc23)oc(-c2ccco2)c1-c1ccco1 the results were PTK2B oligo ant 0.12, FAK blocker 21.8*, CD11b adhes enh 47.9, Mac1 fbg inh 29.5 and FAK inh conf 0.5.
Screening COc1ccc(OC)c(N2C(=O)[C@@H]3C(c4ccccc4Cl)=NO[C@@H]3C2=O)c1 returned PTK2B oligo ant 0.74, FAK blocker 19.3*, CD11b adhes enh 2.4, Mac1 fbg inh -3.6 and FAK inh conf 8.2.
For COc1ccc(C2=NO[C@@H]3C(=O)N(c4c(C)cccc4C)C(=O)[C@H]23)cc1OC the results were PTK2B oligo ant -1.06, FAK blocker 8.5, CD11b adhes enh 0.5 and Mac1 fbg inh -17.2.
CC(=O)Nc1cccc(Oc2ncnc3scc(-c4ccc(C)cc4)c23)c1 was read as CD11b adhes enh -1.1 and Mac1 fbg inh 48.9.
`CNc1cccccc1=S` gave PTK2B oligo ant -0.02, FAK blocker 43.6*, CD11b adhes enh -2.7, Mac1 fbg inh -11.0 and FAK inh conf 0.8.
For COc1ccccc1C(=O)Nc1cc(Cl)ccc1O the results were PTK2B oligo ant -2.36, CD11b adhes enh -4.5 and Mac1 fbg inh 7.1.
CC(C)(C)C(=O)Nc1nnc(SCC(=O)NCc2ccco2)s1 was read as CD11b adhes enh -2.8 and Mac1 fbg inh 2.0.
Screening CNc1cccc2c1C(=O)c1ccccc1C2=O returned CD11b adhes enh 15.6 and Mac1 fbg inh 7.5.
`NC(=O)c1sc2nc3c(c(-c4ccco4)c2c1N)CCC3` gave PTK2B oligo ant 0.26, FAK blocker 34.2*, CD11b adhes enh 2.9, Mac1 fbg inh 10.2 and FAK inh conf 20.4*.
`C=CCNc1nc2c(c(=O)n(C)c(=O)n2C)n1CC` gave FAK blocker 2.9.
